In the supplement of paper PMC8728848:
This excerpt belongs to a sample that is enriched for the strongest signals.

Tests used:
Test in all cases: glycan array binding signal (z-score within array); higher = stronger binding
Details in all cases: glycan notation: IUPAC condensed, linker removed; mutation: I144G
[1] = target: Fuc(a1-2)Gal(b1-3)GalNAc(b1-3)Gal(a1-4)Gal(b1-4)Glc
How it was run: (§1)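 Glycan array data were curated from 3228 arrays in the Consortium for Functional Glycomics database and kept only where the protein sequence was available. Glycan names were converted to IUPAC-condensed notation, and columns mapping to the same glycan were averaged. The binding signal is a within-array Z-score, averaged across arrays of the same protein sequence at different concentrations or buffers and across linkers. Negative Z-scores can be read as non-binding.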

[2] = target: Fuc(a1-2)Gal(b1-3)GlcNAc(b1-3)[Fuc(a1-2)Gal(b1-3)GlcNAc(b1-6)]GalNAc
How it was run: as §1

[3] = target: Fuc(a1-2)Gal(b1-4)[Fuc(a1-3)]GlcNAc(b1-3)[Neu5Ac(a2-6)Gal(b1-4)GlcNAc(b1-6)]Gal(b1-4)Glc
How it was run: as §1

[4] = target: Fuc(a1-2)[Gal(a1-3)]Gal(b1-4)GlcNAc(b1-6)GalNAc
How it was run: as §1

[5] = target: Fuc(a1-2)[GalNAc(a1-3)]Gal
How it was run: as §1

[6] = target: Fuc(a1-2)[GalNAc(a1-3)]Gal(b1-3)GlcNAc(b1-2)Man(a1-3)[Fuc(a1-2)[GalNAc(a1-3)]Gal(b1-3)GlcNAc(b1-2)Man(a1-6)]Man(b1-4)GlcNAc(b1-4)[Fuc(a1-6)]GlcNAc
How it was run: as §1

[7] = target: Gal(a1-3)Gal(b1-4)GlcNAc(b1-2)Man(a1-3)[Gal(a1-3)Gal(b1-4)GlcNAc(b1-2)Man(a1-6)]Man(b1-4)GlcNAc(b1-4)GlcNAc
How it was run: as §1

[8] = target: Gal(a1-4)Gal(b1-4)GlcNAc(b1-3)Gal(b1-4)Glc
How it was run: as §1

Gal(b1-3)Gal(b1-4)GlcNAc = target: Gal(b1-3)Gal(b1-4)GlcNAc
How it was run: as §1

[9] = target: Gal(b1-3)GalNAc(b1-4)[Neu5Ac(a2-3)]Gal(b1-4)Glc
How it was run: as §1

[10] = target: Gal(b1-4)GlcNAc(b1-3)Gal(b1-3)GalNAc
How it was run: as §1

Gal3S(b1-3)GalNAc = target: Gal3S(b1-3)GalNAc
How it was run: as §1

[11] = target: GlcA3S(b1-3)Gal(b1-4)GlcNAc(b1-2)Man
How it was run: as §1

[12] = target: GlcA3S(b1-3)Gal(b1-4)GlcNAc(b1-3)Gal(b1-4)Glc
How it was run: as §1

[13] = target: GlcNAc(b1-2)Man(a1-3)[GlcNAc(b1-4)][GlcNAc(b1-2)Man(a1-6)]Man(b1-4)GlcNAc(b1-4)[Fuc(a1-6)]GlcNAc
How it was run: as §1

[14] = target: GlcNAc(b1-3)Gal(b1-3)GalNAc
How it was run: as §1

GlcNAc(b1-6)GalNAc = target: GlcNAc(b1-6)GalNAc
How it was run: as §1

[15] = target: Neu5Ac(a2-3)Gal(b1-3)GalNAc
How it was run: as §1

[16] = target: Neu5Ac(a2-3)Gal(b1-3)GalNAc(b1-3)Gal(a1-4)Gal(b1-4)Glc
How it was run: as §1

[17] = target: Neu5Ac(a2-3)Gal(b1-3)GalNAc(b1-4)[Neu5Ac(a2-3)]Gal(b1-4)Glc
How it was run: as §1

[18] = target: Neu5Ac(a2-3)Gal(b1-3)GalNAc6S
How it was run: as §1

[19] = target: Neu5Ac(a2-3)Gal(b1-3)[GlcNAc(b1-6)]GalNAc
How it was run: as §1

[20] = target: Neu5Ac(a2-3)Gal(b1-4)GlcNAc(b1-2)Man(a1-3)[GlcNAc(b1-4)][Neu5Ac(a2-3)Gal(b1-4)GlcNAc(b1-2)Man(a1-6)]Man(b1-4)GlcNAc(b1-4)GlcNAc
How it was run: as §1

[21] = target: Neu5Ac(a2-3)Gal(b1-4)GlcNAc(b1-2)[Neu5Ac(a2-3)Gal(b1-4)GlcNAc(b1-6)]Man(a1-6)[Neu5Ac(a2-3)Gal(b1-4)GlcNAc(b1-2)Man(a1-3)][GlcNAc(b1-4)]Man(b1-4)GlcNAc(b1-4)GlcNAc
How it was run: as §1

[22] = target: Neu5Ac(a2-3)Gal(b1-4)GlcNAc(b1-3)Gal
How it was run: as §1

[23] = target: Neu5Ac(a2-6)Gal(b1-4)GlcNAc(b1-2)Man(a1-3)[Neu5Ac(a2-6)Gal(b1-4)GlcNAc(b1-2)Man(a1-6)]Man(b1-4)GlcNAc(b1-4)GlcNAc
How it was run: as §1

[24] = target: Neu5Ac(a2-6)Gal(b1-4)GlcNAc(b1-2)Man(a1-3)[Neu5Ac(a2-6)Gal(b1-4)GlcNAc(b1-2)Man(a1-6)]Man(b1-4)GlcNAc(b1-4)[Fuc(a1-6)]GlcNAc
How it was run: as §1

[25] = target: Neu5Ac(a2-6)Gal(b1-4)GlcNAc(b1-3)Gal(b1-4)GlcNAc
How it was run: as §1

[26] = target: Neu5Ac(a2-6)Gal(b1-4)GlcNAc(b1-3)Gal(b1-4)[Fuc(a1-3)]GlcNAc(b1-3)Gal(b1-4)[Fuc(a1-3)]GlcNAc
How it was run: as §1

[27] = target: Neu5Ac(a2-8)Neu5Ac(a2-3)Gal(b1-3)GalNAc(b1-4)[Neu5Ac(a2-3)]Gal(b1-4)Glc
How it was run: as §1

[28] = target: Neu5Ac9Ac(a2-3)Gal(b1-3)GlcNAc
How it was run: as §1

Neu5Gc(a2-6)GalNAc = target: Neu5Gc(a2-6)GalNAc
How it was run: as §1

[29] = target: Neu5Gc(a2-8)Neu5Ac(a2-3)Gal(b1-4)GlcNAc
How it was run: as §1

[30] = target: Neu5Gc(a2-8)Neu5Gc(a2-3)Gal(b1-4)GlcNAc
How it was run: as §1

B1: rAAL-I144G (Agrocybe aegerita), Q6WY08 (protein)
chain: MQGVNIYNISAGTSVDLAAPVTTGDIVTFFSSALNLNAGAGNPNNTTLNLFAENGAYLLHIAFRLQENVIIFNSRQPDGPWLVEQRVSDVANQFAGIDGKAMVTVFDHGDKYQVVINEKTVIQYTKQISGLTLSLSYNATEETSGFSTVVEAVTYTGLALEHHHHHH
glycan array binding signal (z-score) [1]: -0.112 | glycan array binding signal (z-score) [2]: -0.208 | glycan array binding signal (z-score) [3]: -0.075 | glycan array binding signal (z-score) [4]: -0.088 | glycan array binding signal (z-score) [5]: -0.166 | glycan array binding signal (z-score) [6]: -0.134 | glycan array binding signal (z-score) [7]: 2.88 | glycan array binding signal (z-score) [8]: -0.026 | glycan array binding signal (z-score) (Gal(b1-3)Gal(b1-4)GlcNAc): -0.134 | glycan array binding signal (z-score) [9]: -0.191 | glycan array binding signal (z-score) [10]: -0.191 | glycan array binding signal (z-score) (Gal3S(b1-3)GalNAc): 17.3 | glycan array binding signal (z-score) [11]: 11.8 | glycan array binding signal (z-score) [12]: 9.46 | glycan array binding signal (z-score) [13]: -0.15 | glycan array binding signal (z-score) [14]: -0.103 | glycan array binding signal (z-score) (GlcNAc(b1-6)GalNAc): -0.16 | glycan array binding signal (z-score) [15]: 1.67 | glycan array binding signal (z-score) [16]: 1.35 | glycan array binding signal (z-score) [17]: 1.33 | glycan array binding signal (z-score) [18]: 4.09 | glycan array binding signal (z-score) [19]: 1.74 | glycan array binding signal (z-score) [20]: 1.63 | glycan array binding signal (z-score) [21]: -0.073 | glycan array binding signal (z-score) [22]: -0.059 | glycan array binding signal (z-score) [23]: -0.111 | glycan array binding signal (z-score) [24]: -0.049 | glycan array binding signal (z-score) [25]: -0.176 | glycan array binding signal (z-score) [26]: -0.095 | glycan array binding signal (z-score) [27]: 1.99 | glycan array binding signal (z-score) [28]: -0.174 | glycan array binding signal (z-score) (Neu5Gc(a2-6)GalNAc): -0.086 | glycan array binding signal (z-score) [29]: -0.169 | glycan array binding signal (z-score) [30]: -0.122
